Results filed as inconclusive are left out. Active and inactive are the calls of the source. How the source made its calls, unless noted: active means hit-call score of the fitted dose curve at least 0.9, where 1 is the maximum; inconclusive means response in the unintended direction; inactive means score below 0.9.
Legend:
[1] = target: Retinoic acid receptor RXR-alpha (Homo sapiens) (UniProt P19793); test: TOX21_TR_RXR_BLA_Antagonist_Followup_ratio: Tox21 Thyroid Hormone Receptor beta Retinoid X Receptor alpha (RXRa) Antagonism Beta-lactamase (BLA) Follow-Up Assay, Ratio (AID 2283972)
Sequence of Retinoic acid receptor RXR-alpha (Homo sapiens) (P19793 whole entry, looked up): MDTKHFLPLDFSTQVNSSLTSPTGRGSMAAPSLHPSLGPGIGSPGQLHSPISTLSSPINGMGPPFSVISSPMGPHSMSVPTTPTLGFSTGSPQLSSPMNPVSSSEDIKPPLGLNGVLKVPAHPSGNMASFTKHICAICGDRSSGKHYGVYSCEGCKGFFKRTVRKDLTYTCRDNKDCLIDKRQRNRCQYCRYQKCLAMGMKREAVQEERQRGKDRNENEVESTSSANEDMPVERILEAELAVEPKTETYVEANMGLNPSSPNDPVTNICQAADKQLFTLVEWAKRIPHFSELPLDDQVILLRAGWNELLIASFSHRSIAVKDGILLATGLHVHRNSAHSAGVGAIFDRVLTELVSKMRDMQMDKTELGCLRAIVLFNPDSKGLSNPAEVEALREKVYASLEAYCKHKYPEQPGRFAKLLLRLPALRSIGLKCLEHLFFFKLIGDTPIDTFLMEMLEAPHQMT
Procedure, shortened: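 RXRa-UAS-bla HEK293T cells in phenol red-free DMEM with 2% charcoal-stripped FBS; compounds at 11 concentrations in triplicate, 16 h at 37C. LiveBLAzer FRET-B/CCF4-AM substrate 2 h at room temperature; read as 460:530 nm ratio versus DMSO.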

[2] = TOX21_TR_RXR_BLA_Antagonist_Followup_viability: Viability Assessment in the Tox21 Thyroid Hormone Receptor beta Retinoid X Receptor alpha (RXRa) Antagonism Beta-lactamase (BLA) Follow-Up Assay (AID 2283979)
Procedure, shortened: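 Follow-up compounds (11 concentrations, triplicate) were incubated 16 h at 37C/5% CO2 with HEK293T RXRa-bla cells seeded at 2,500/well in charcoal-stripped-serum medium. ATP content by CellTiter-Glo luminescence gave viability; curves fitted in both directions against DMSO.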

[3] = target: human Neurokinin, NK2 Receptor, TACR2 (gene 6865) (UniProt P21452); test: NVS_GPCR_hNK2: NovaScreen (NVS) G Protein-Coupled Receptor Assay for human Neurokinin, NK2 Receptor (AID 2283278);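 further: actives reduce bound radioligand signal relative to DMSO baseline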
Sequence of human Neurokinin, NK2 Receptor, TACR2 (gene 6865) (P21452 whole entry, looked up): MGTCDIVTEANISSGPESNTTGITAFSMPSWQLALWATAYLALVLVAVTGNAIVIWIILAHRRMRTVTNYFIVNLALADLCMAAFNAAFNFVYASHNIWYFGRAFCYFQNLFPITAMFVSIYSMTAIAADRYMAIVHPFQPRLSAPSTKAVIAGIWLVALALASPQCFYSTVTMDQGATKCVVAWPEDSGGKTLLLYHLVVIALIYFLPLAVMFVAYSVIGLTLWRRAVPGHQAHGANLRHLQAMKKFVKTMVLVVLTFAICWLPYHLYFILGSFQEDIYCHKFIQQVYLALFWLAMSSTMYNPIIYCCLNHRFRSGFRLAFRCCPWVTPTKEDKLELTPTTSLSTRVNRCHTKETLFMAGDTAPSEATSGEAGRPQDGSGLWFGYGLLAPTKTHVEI
Procedure, shortened: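 Test chemicals displace a radioligand from receptor prepared from CHO cells in a cell-free format, read after 4 hours by scintillation counting on filters. Screening starts at 25 uM in duplicate, and active chemicals then go to concentration series.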

[4] = target: human Opioid Receptor Mu (Opiate Mu), OPRM1 (gene 4988) (UniProt P35372); test: NVS_GPCR_hOpiate_mu: NovaScreen (NVS) G Protein-Coupled Receptor Assay for human Opioid Receptor Mu (Opiate Mu) (AID 2283290);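 further: hits lower bound tracer signal versus DMSO meaning displacement of the ligand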
Sequence of human Opioid Receptor Mu (Opiate Mu), OPRM1 (gene 4988) (P35372 whole entry, looked up): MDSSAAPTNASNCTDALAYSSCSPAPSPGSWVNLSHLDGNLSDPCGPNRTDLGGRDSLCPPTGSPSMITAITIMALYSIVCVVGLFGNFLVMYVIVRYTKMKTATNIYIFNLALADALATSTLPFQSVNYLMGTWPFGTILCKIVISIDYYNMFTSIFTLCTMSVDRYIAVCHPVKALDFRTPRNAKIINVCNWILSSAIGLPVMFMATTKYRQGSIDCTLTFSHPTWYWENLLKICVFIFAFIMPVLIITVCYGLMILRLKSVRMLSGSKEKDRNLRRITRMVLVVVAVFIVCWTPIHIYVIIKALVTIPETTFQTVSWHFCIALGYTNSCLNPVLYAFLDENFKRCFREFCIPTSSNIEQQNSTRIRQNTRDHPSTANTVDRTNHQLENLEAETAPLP
Procedure, shortened: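 Here, radioligand binding to CHO-extracted receptor was measured after 2.5 h using filter-based scintillation detection. Initial single-concentration screening used 25 uM in duplicate with plate controls; confirmed actives went to concentration-response testing.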

[5] = target: guinea pig Opioid, Kappa 1 Receptor (OpiateK), OPRK1 (gene 100135587) (UniProt P41144); test: NVS_GPCR_gOpiateK: NovaScreen (NVS) G Protein-Coupled Receptor Assay for guinea pig Opioid, Kappa 1 Receptor (OpiateK) (AID 2283252);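 further: active means reduced radioligand binding relative to DMSO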
Sequence of guinea pig Opioid, Kappa 1 Receptor (OpiateK), OPRK1 (gene 100135587) (P41144 whole entry, looked up): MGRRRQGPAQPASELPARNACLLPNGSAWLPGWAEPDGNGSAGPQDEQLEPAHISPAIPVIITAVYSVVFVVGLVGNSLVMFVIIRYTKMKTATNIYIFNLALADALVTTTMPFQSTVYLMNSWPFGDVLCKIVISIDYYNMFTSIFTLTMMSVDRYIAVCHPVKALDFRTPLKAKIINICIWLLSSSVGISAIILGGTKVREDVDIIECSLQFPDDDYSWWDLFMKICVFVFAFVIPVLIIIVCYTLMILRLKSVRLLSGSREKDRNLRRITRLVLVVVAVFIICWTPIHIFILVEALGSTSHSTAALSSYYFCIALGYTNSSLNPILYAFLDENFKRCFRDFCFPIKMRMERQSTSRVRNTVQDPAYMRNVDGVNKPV
Procedure, shortened: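 Radioligand binding to kappa opioid receptor in guinea pig cerebellar membranes, read by filtration and scintillation at 2 h. Compounds first tested in duplicate at 25 uM, then actives in concentration series; signal loss fitted against DMSO.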

[6] = target: D(1A) dopamine receptor (Homo sapiens) (UniProt P21728); test: NVS_GPCR_hDRD1: NovaScreen (NVS) G Protein-Coupled Receptor Assay for human Dopamine Receptor D1 (DRD1) (AID 2283269)
Sequence of D(1A) dopamine receptor (Homo sapiens) (P21728 whole entry, looked up): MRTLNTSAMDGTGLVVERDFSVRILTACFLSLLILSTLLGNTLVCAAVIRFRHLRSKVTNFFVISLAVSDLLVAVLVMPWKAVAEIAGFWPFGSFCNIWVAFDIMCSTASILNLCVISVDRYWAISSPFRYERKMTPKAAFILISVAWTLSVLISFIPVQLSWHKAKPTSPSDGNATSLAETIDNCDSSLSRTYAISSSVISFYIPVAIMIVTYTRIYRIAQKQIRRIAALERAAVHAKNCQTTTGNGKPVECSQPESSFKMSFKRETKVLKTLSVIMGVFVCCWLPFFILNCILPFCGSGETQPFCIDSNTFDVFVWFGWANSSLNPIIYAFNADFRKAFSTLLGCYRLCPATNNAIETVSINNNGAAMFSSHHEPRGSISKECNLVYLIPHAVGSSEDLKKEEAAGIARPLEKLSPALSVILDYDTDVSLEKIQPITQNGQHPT
Procedure, shortened: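 Extracted HEK293 DRD1 is incubated 1 h with compound and a tritiated or iodinated radioligand, then filtered and counted. Screening runs 25 uM in duplicate with on-plate positive and negative controls.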

[7] = CCTE_Shafer_MEA_dev_bursting_electrodes_number: CCTE's Neural Network Formation Assay for Number of Bursting Electrodes, Shafer Lab (AID 2284043)
Procedure, shortened: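 Number of electrodes reaching ≥1 burst every 2 min was recorded at DIV 5, 7, 9 and 12 and collapsed as trapezoidal area under the curve. Cultures were rat cortical neurons on MEA plates, dosed continuously from plating with medium and treatment refreshed on DIV 5 and 9.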

[8] = CCTE_Shafer_MEA_acute_AB: CCTE's Alamar Blue Assay for Cytotoxicity in the Neural Acute Assay, Shafer Lab (AID 2284069);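 further: active compounds lower the viability signal compared with DMSO wells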
Procedure, shortened: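 Cytotoxicity endpoint for acute MEA exposures of primary rat cortical neurons on day 13 or 15. Resazurin reduction is read fluorescently at 544/590 nm, with DMSO as the negative-control baseline.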

[9] = CCTE_Shafer_MEA_dev_AB: CCTE's Alamar Blue Assay for Cytotoxicity in the Neural Network Formation Assay, Shafer Lab (AID 2284083);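 further: resazurin reduction fluorescence as viability of cultured neurons; twelve days of exposure from plating with re-dosing on DIV 5 and 9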
Procedure, shortened: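 Cytotoxicity companion to the developmental MEA: primary rat cortical neurons, 12-day exposure starting day 0, compound refreshed DIV 5 and 9; resazurin fluorescence, fitted against DMSO vehicle.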

[10] = IUF_NPC1b_proliferation_BrdU_72hr: Leibniz Research Institute for Environmental Medicine (IUF) 72-hour Neural Progenitor Cell Bromodeoxyuridine (BrdU) Proliferation Assay (NPC1b) (AID 2284207; active means hit-call score of the fitted dose curve at least 0.9, where 1 is the maximum; inactive means score below 0.9)
Procedure, shortened: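 Human fetal cortex-derived (GW 16-19) neural progenitor spheres, 0.25-0.35 mm, one per well in EGF/FGF proliferation medium, exposed to compound for 72 h at 37C, pH 7.2-7.6. BrdU incorporation over the final 16 h read by luminescence ELISA, relative to DMSO.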

[11] = IUF_NPC1a_proliferation_area_72hr: Leibniz Research Institute for Environmental Medicine (IUF) 72-hour Neural Progenitor Cell Proliferation Area Assay (NPC1a) (AID 2284208; active means hit-call score of the fitted dose curve at least 0.9, where 1 is the maximum; inactive means score below 0.9)
Procedure, shortened: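 Read-out: increase in sphere area over 72 h by automated phase-contrast imaging, fitted in positive direction versus DMSO baseline. One hNPC sphere (0.25-0.35 mm) per well in EGF/FGF medium; growth-factor withdrawal served as positive control.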

[12] = IUF_NPC1_viability_72hr: Viability Assessment at 72 hours in the Leibniz Research Institute for Environmental Medicine (IUF) Neural Progenitor Cell Proliferation Assay (NPC1) (AID 2284209; active means hit-call score of the fitted dose curve at least 0.9, where 1 is the maximum; inactive means score below 0.9)
Procedure, shortened: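 Alamar blue fluorescence (RFU) after 72 h exposure, normalized to DMSO baseline. hNPC spheres from GW 16-19 fetal cortex, single sphere per well in growth-factor medium; no compound renewal.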

[13] = CCTE_Mundy_HCI_hNP1_CellTiter: CCTE's Cell Titer-Glo 2 Assay in human neuroprogenitor cells for Viability, Mundy Lab (AID 2284241)
Procedure, shortened: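 Human neural progenitor cells (hNP1, WA09-derived) were plated on poly-L-ornithine/laminin and grown 40 to 44 hours at 37 °C, 5% CO2 before chemical addition. Twenty-four hours later, ATP was measured by CellTiter-Glo luminescence; loss of signal versus DMSO indicates reduced viability.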

[14] = IUF_NPC2c_oligodendrocyte_migration_120hr: Leibniz Research Institute for Environmental Medicine (IUF) 120-hour Neural Progenitor Cell Migration Assay for Oligodendrocyte Migration (NPC2c) (AID 2284297; active means hit-call score of the fitted dose curve at least 0.9, where 1 is the maximum; inactive means score below 0.9;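 further: O4-positive oligodendrocyte migration distance divided by radial glia migration distance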)
Procedure, shortened: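 Human fetal cortex-derived neural progenitor spheres (0.3 mm) were plated on poly-D-lysine/laminin in N2 differentiation medium and exposed to 7 concentrations for 120 h, with half-medium renewal at day 3. Oligodendrocyte migration distance was normalized to radial glia migration, relative to DMSO.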

[15] = IUF_NPC2a_radial_glia_migration_120hr: Leibniz Research Institute for Environmental Medicine (IUF) 120-hour Neural Progenitor Cell Migration Assay for Radial Glia Migration (NPC2a) (AID 2284298; active means hit-call score of the fitted dose curve at least 0.9, where 1 is the maximum; inactive means score below 0.9)
Procedure, shortened: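 Single 0.3 mm primary human fetal-cortex (GW 16-19) NPC spheres were plated on poly-D-lysine/laminin in N2 differentiation medium and exposed from day 0 for 120 h, half-medium refreshed day 3. Migration distance came from Hoechst nuclei-density imaging, relative to DMSO.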

[16] = IUF_NPC2a_radial_glia_migration_72hr: Leibniz Research Institute for Environmental Medicine (IUF) 72-hour Neural Progenitor Cell Migration Assay for Radial Glia Migration (NPC2a) (AID 2284299; active means hit-call score of the fitted dose curve at least 0.9, where 1 is the maximum; inactive means score below 0.9)
Procedure, shortened: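 Readout: mean of four manual brightfield measurements of radial glia migration distance (um) at 72 h. hNPC spheres (0.3 mm) exposed to 7 compound concentrations plus solvent control on PDL/laminin, 37C, 5% CO2; activity fitted relative to DMSO.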

[17] = IUF_NPC2b_neuronal_migration_120hr: Leibniz Research Institute for Environmental Medicine (IUF) 120-hour Neural Progenitor Cell Migration Assay for Neuron Migration (NPC2b) (AID 2284300; active means hit-call score of the fitted dose curve at least 0.9, where 1 is the maximum; inactive means score below 0.9)
Procedure, shortened: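 Primary human fetal cortex neural progenitor spheres (0.3 mm) plated on poly-D-lysine/laminin in N2 differentiation medium, exposed 120 h with half-medium refresh at day 3. TUBB3-stained neuron distance from sphere core, normalized to radial glia migration, versus DMSO.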

[18] = IUF_NPC3_neuronal_differentiation_120hr: Leibniz Research Institute for Environmental Medicine (IUF) 120-hour Neuronal Differentiation Assay (NPC3) (AID 2284301; active means hit-call score of the fitted dose curve at least 0.9, where 1 is the maximum; inactive means score below 0.9)
Procedure, shortened: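 Value is percent TUBB3-positive neurons among Hoechst-stained nuclei in the migration area, scored by trained CNN after 120 h differentiation. Primary hNPC spheres on poly-D-lysine/laminin, N2 medium, continuous dosing from day 0, half-refeed day 3; DMSO reference.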

[19] = IUF_NPC4_neurite_length_120hr: Leibniz Research Institute for Environmental Medicine (IUF) 120-hour Neuronal Morphology Assay for Neurite Length (NPC4) (AID 2284302; active means hit-call score of the fitted dose curve at least 0.9, where 1 is the maximum; inactive means score below 0.9)
Procedure, shortened: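 Neurite length, the mean in um across TUBB3-stained neurons, is derived by skeletonization of high-content images after 120 h differentiation. Compound exposure, 7 concentrations plus solvent control, ran from plating of hNPC spheres on poly-D-lysine/laminin, with medium half-replaced on day 3.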

[20] = IUF_NPC5_oligodendrocyte_differentiation_120hr: Leibniz Research Institute for Environmental Medicine (IUF) 120-hour Oligodendrocyte Differentiation Assay (NPC5) (AID 2284304);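 further: primary human fetal neural progenitor spheres plated to migrate and differentiate; share of O4-positive cells among Hoechst nuclei found by CNN image analysis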
Procedure, shortened: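 Primary human fetal (GW 16-19) neural progenitor spheres (0.3 mm) plated on poly-D-lysine/laminin in N2 differentiation medium, exposed from day 0 for 120 h with half-medium refresh at day 3; O4-positive cells as percent of Hoechst nuclei, CNN-identified, versus DMSO.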

Measured: AC50

CC(C)n1c(/C=C/[C@@H](O)C[C@@H](O)CC(=O)O)c(-c2ccc(F)cc2)c2ccccc21
inactive: [1] | [2]

CC[N+](CC)(CC(=O)Nc1c(C)cccc1C)Cc1ccccc1
active: [3] 16.6 µM
inactive: [4]

CN(C)CCC(c1ccc(Cl)cc1)c1ccccn1 (stereo not given)
active: [5] 12.7 µM | [6] 12.1 µM
not listed: [1] | [2] | [3] | [4]
inactive: all other assays above

Source: PubChem BioAssay (EPA / NIEHS)
